CCT chaperon mod: changes cytosolic chaperonin activity | purified chaperonin ATPase assay, HTRF ADP detection, 30 min | activity change, % (test concentration not listed), hits read low | 360,000 compounds, 0.3% hits; in the data active = activity change below about -30%; also: % is scaled to controls: 0 for no effect and ±100 for the full control effect
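First, chaperonin was dispensed at 40 nM or 20 nM final depending on batch activity. Next, compounds were pinned at 76 uM and ATP added at 10 uM. After 30 min at 37 °C, ADP detection reagents ran 30 min at ambient temperature.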
pAkt inh: inhibitors of Akt phosphorylation; 360,000 compounds, 0.32% hits; activity change, % for hits at 50 µM; Neuro2A IGF-stimulated pAkt S473 HTRF, 20 min; stronger effect = lower value; in the data active = activity change below about -80%; inconclusive = mostly about -51% to -80%; also: % is scaled to controls: 0 for no effect and ±100 for the full control effect
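Neuro2A cells in DMEM with 0.5% FBS, overnight at 37 deg C, given compound at single 50 µM final, then IGF (6 nM final) for 20 min at 37 deg C. Lysed; phospho-Akt Ser473 by HTRF after 24 h, 665/615 ratio.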
aSyn yeast inh: inhibitors of alpha-synuclein toxicity in yeast; Yeast expressing alpha-synuclein, growth rescue, BacTiter-Glo, 24 h; Potency, µM (highest dose often 46.1 µM), without a hit: at the top dose growth rescue (activation), hits mostly activators; 370,000 compounds, 0.14% hits; AID 652106; also: potency is read from the fitted curve at half-maximal effect; % of control where 0% means no effect; nearly all actives have a fitted effect of over 65% in size
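Readout is rescue of growth in alpha-synuclein-expressing yeast, so inhibitors of toxicity appear as activators. Growth after 24 hr at 30 deg C in galactose medium is quantified by luminescence.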
Apoferritin bind: binds horse apoferritin like a general anesthetic | Potency, µM (highest dose often 77.5 µM), inactives show at the highest dose activity change, negative = displacement, usual class: inhibitors | apoferritin/1-aminoanthracene competitive binding, fluorescence | P02791 | 350,000 compounds, 0.074% hits; also: potency is read from the fitted curve at half-maximal effect; % is scaled to controls: 0 for no effect and ±100 for the full control effect; nearly all actives have a fitted effect of over 20% in size
Target sequence (P02791 2-175 limits assumed): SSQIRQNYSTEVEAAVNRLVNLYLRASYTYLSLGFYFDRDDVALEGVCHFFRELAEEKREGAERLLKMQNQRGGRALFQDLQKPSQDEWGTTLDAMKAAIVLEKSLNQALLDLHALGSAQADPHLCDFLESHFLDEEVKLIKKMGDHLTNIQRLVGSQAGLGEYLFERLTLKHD
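In PBS, apoferritin at 10 uM is loaded with 1-AMA from a 50% saturated solution. After 10 min of compound exposure at ambient temperature, reduced 535 nm fluorescence indicates probe displacement.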
TDP43 rescue: rescues yeast growth from TDP-43 toxicity; TDP-43 expressing yeast growth rescue, BacTiter-Glo, 24 h; Potency, µM (titrated, usually from 46.1 µM), for the others: top-dose growth rescue (activation), usual class: activators; 410,000 compounds, 1.8% hits; AID 652104; also: potency is read from the fitted curve at half-maximal effect; % of control where 0% means no effect; nearly all actives have a fitted effect of over 50% in size
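Yeast cells expressing TDP-43 under galactose induction are exposed to compounds for 24 hr at 30 deg C. BacTiter-Glo luminescence measures growth, so protective compounds score as activators.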
Mito fusion yeast: blocks mitochondrial division or promotes mitochondrial fusion. S. cerevisiae fusion-defective mutant growth rescue, CellTiterGlo 48 h. Potency, µM (doses to about 46.1 µM), inactives show top-dose growth rescue (activation), actives largely listed as activators. 320,000 compounds, 0.23% hits; also: potency is read from the fitted curve at half-maximal effect; % of control where 0% means no effect; nearly all actives have a fitted effect of over 45% in size
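Growth-rescue viability read-out: after 48 h at the non-permissive 37C in glycerol/ethanol YPEG, yeast mitochondrial fusion mutants are measured by CellTiterGlo luminescence; compounds (23 nl pinned per well) restoring growth score as division inhibitors or fusion activators.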
* hit, by the source's call; i = inactive; ? = inconclusive; . = no result shown; ! = a repeat was not active; [ ] = remark or other dose. Compounds with a hit are over-represented: about 2.5% of the library has one in this group of screens. Unless noted, calls follow the shape of the dose curve; as a rule, active = well fitted curve in the direction sought with a large enough effect; inconclusive = small, poorly fitted or top-dose-only effect, or another doubt; inactive = no such curve, though single readings can be large; an effect the other way counts as inactive or inconclusive.

SMILES | CCT chaperon mod | pAkt inh | aSyn yeast inh | Apoferritin bind | TDP43 rescue | Mito fusion yeast
Cc1cc(OCC(=O)N(C)Cc2ccccc2)ccc1Cl | -2.1 | i | 3.9% | -6.7% | 11.2µM* | 4.6%
Brc1ccc2nc(-c3ccncc3)c(NC3CCCC3)n2c1 | -36.0* | i | 7.1% | -4.6% | -2.0% | 16.2%
CN(C)CCCNc1cc(N2CCN(C3CCCCC3)CC2)c2noc3c2c1C(=O)c1ccccc1-3 | . | . | . | ? | -0.6% | .
OC(CN1C=CCc2ccccc21)c1ccc(Cl)cc1Cl (stereo not drawn) | . | . | -5.7% | . | . | .
CCOC(=O)c1ccc(N2C(=O)CC(N3CCN(Cc4ccccc4)CC3)C2=O)cc1 (stereo not drawn) | -2.2 | i | 5.3% | -11.4% | -2.3% | -8.4%
Cc1ccn2c(Nc3c(C)cccc3C)c(-c3ccc(Cl)s3)nc2c1 | . | . | . | 88.8% | 25.0% | .
COc1ccc(Cl)cc1S(=O)(=O)N1CCN(C(=O)c2ccco2)CC1 | 2.6 | i | -0.2% | -7.5% | 15.9% | -1.7%
COc1ccc(OC)c(NC(=O)N2CCC3(CC2)Oc2ccccc2C(=O)N3Cc2ccccc2F)c1 | . | . | . | 56.8% | ? | .
Brc1ccc(-c2nnc3sc(CN4CCC5(CC4)OCCO5)cn23)cc1 | -4.9 | -101.8%* | -2.8% | 29.9% | -21.3% | 3.1%
Cc1cc(NCc2ccccc2)nc(-c2ccccc2O)n1 | 0.1 | i | -11.6% | -16.1% | 11.2µM* | 10.2%
CC(Cc1cccs1)NC(=O)Nc1ccc(Cl)c(Cl)c1 (stereo not drawn) | -5.2 | -103.0%* | -39.4% | -23.5% | ? | -12.7%
CCOc1ccc(CNC(=O)Cn2nc(C)n3cccc3c2=O)cc1 | . | . | . | 2.2% | -1.6% | .
CCc1nn2c(=O)cc(COC(=O)c3cccs3)nc2s1 | . | . | . | -18.7% | 22.8% | .
CC[C@H](C)[C@H](N)C(=O)N[C@H]1CCC(=O)NCC(C(=O)N[C@@H](Cc2ccc(O)cc2)C(=O)N[C@@H](CCCNC(=N)N)C(=O)N[C@@H](CC(C)C)C(=O)N[C@@H](CCCNC(=N)N)C(=O)N[C@@H](Cc2ccc(O)cc2)C(N)=O)NC(=O)[C@@H]2CCCN2C(=O)[C@@H](NC(=O)[C@@H](N)[C@@H](C)CC)CCC(=O)NCC(C(=O)N[C@@H](Cc2ccc(O)cc2)C(=O)N[C@@H](CCCNC(=N)N)C(=O)N[C@@H](CC(C)C)C(=O)N[C@@H](CCCNC(=N)N)C(=O)N[C@@H](Cc2ccc(O)cc2)C(N)=O)NC(=O)[C@@H]2CCCN2C1=O (stereo partly drawn) | . | . | . | -14.0% | . | .
O=C(C1CCN(S(=O)(=O)c2ccc(Cl)s2)CC1)N1CCN(c2ccccc2)CC1 | -0.3 | i | 21.1% | . | 14.1µM* | .
CCN(CC)c1nc(NC2CCN(C)CC2)c2cc(OC)c(OC)cc2n1 | . | . | -1.4% | . | . | .
O=[N+]([O-])c1nn(-c2ccc3c(c2)OCCO3)n(O)c1=NCCCO | 0.4 | i | -0.3% | -19.6% | 0.9% | 6.2%
COCc1cc(C)nc2oc(C(=O)c3ccccc3)c(N)c12 | -2.4 | i | 25.4% | -6.8% | 12.6µM* | 3.0%
COc1ccc(-c2cn3c(C)c(C(=O)N4CCCc5ccccc54)sc3n2)cc1 | 0.2 | i | 20µM* | . | 25.1µM* | .
O=C1CCCN1CCCN=c1c([N+](=O)[O-])nn(-c2ccc(Cl)cc2)n1O | -4.1 | i | -1.1% | -13.5% | 14.1µM* | 2.3%
CCN(CC)S(=O)(=O)c1ccc(N2CCOCC2)c(NC(=O)c2cc3ccccc3o2)c1 | -2.5 | i | -6.0% | . | 35.5µM* | .
COc1ccc(-c2cc(C(=O)N3CCCc4ccccc43)no2)cc1 | -1.6 | i | 1.2% | ? | 10µM* | 16.9%
COc1ccc(Cl)cc1NC(=O)CC(C)c1ccccc1 (stereo not drawn) | 2.5 | i | -9.5% | -13.1% | 12.6µM* | -27.4%
Cc1ccc(C(=O)CCNc2ccc(F)c(Cl)c2)o1 | -1.9 | i | -8.6% | -15.6% | 10µM* | 0.9%
C[C@@H]1C=CC(=O)O[C@@H]1c1ccc(Cl)cc1 | -1.3 | i | -16.3% | ? | 12.6µM* | 0.4%
SMILES | CCT chaperon mod | pAkt inh | aSyn yeast inh | Apoferritin bind | TDP43 rescue | Mito fusion yeast
Clc1ccc(-c2csc3ncnc(Sc4nnnn4-c4ccccc4)c23)cc1 | . | . | -14.1% | . | . | .
CC(=O)N1[C@@H]2CC3C4CC=C5C[C@@H](O)CC[C@]5(C)C4CC[C@]3(C)[C@@]21C(C)=O (stereo partly drawn) | 1.4 | i | 9.2% | -8.0% | 19.5% | 22.4µM*
Cc1ccc(C2=NN(Cc3nnc(-c4ccccc4)o3)C(=O)SC2)cc1 | 0.6 | i | 9.5% | ? | 17.8µM* | ?
Cc1ccccc1-c1nc(CN2CCC(C(=O)NCC3CCCO3)CC2)c(C)o1 (stereo not drawn) | -8.3 | -118.8%* | -1.6% | -7.7% | -14.4% | -2.6%
COc1cc2c(cc1OC)CN(C(=O)c1cccc([N+](=O)[O-])c1)CC2 | -0.6 | i | ? | -6.3% | 22.4µM* | -4.1%
COC(=O)c1ccccc1NC(=O)CSc1nnc(Cc2ccc(Cl)cc2)o1 | 0.1 | i | 5.6% | -9.8% | 25.1µM* | 25.9%
C#CCN1CCc2onc(-c3ccc(Br)cc3)c2C1=O | . | i | -2.4% | . | 35.5µM* | .
Cc1cccc(-c2nc(SCC(=O)Nc3ccc4c(c3)OCCO4)c(-c3ccccc3)[nH]2)c1 | . | . | . | 4.0% | 35.5µM* | .
COc1cccc(/C=C2\SC(=S)N(NS(=O)(=O)c3ccc(C)cc3)C2=O)c1OC | . | . | . | -1.2% | . | 5.01µM*
CCN(CC)S(=O)(=O)c1ccc(N2CCOCC2)c(NC(=O)C23CC4CC(CC(Cl)(C4)C2)C3)c1 | -71.8* | i | -2.8% | 45.4% | -17.7% | 1.8%
Cc1onc(-c2ccccc2Cl)c1C(=O)Nc1ccccc1 | -3.4 | i | -2.5% | -4.9% | ? | 4.6%
CCO/C=C1/C(=O)N(c2ccc(OC)cc2)C(=O)c2ccccc21 | -2.9 | i | 10.5% | -9.9% | -4.6% | 1.7%
CCN=c1scc(-c2ccco2)n1/N=C/c1ccc(OC)c(O)c1 | -0.2 | i | -2.8% | -0.1% | ? | 5.2%
CCOC(=O)C1CCCN(c2c(C(=O)c3ccc(C)cc3)cnc3ccc(OCC)cc23)C1 (stereo not drawn) | . | . | 5.8% | -5.0% | 0.0% | .
Cc1ccc(S(=O)(=O)c2c(N)n(-c3ccccc3)c3nc4ccccc4nc23)cc1 | -34.9* | i | -10.0% | -9.8% | -1.5% | 4.6%
COc1ccc(C2Nc3ccccc3C(=O)N2c2ccccc2F)cc1COc1ccc(NC(C)=O)cc1 (stereo not drawn) | . | . | 11.7% | . | . | .
CC(O)(c1ccc(F)c(F)c1)c1nc(/C=C/c2ccccc2)cs1 (stereo not drawn) | -3.0 | i | -59.3% | . | -78.3% | .
O=C(C1CCN(S(=O)(=O)c2ccccc2)CC1)N1CCN(c2ccccc2)CC1 | -0.8 | i | 14.6% | 4.5% | 0.0% | -1.5%
CCCCn1cnc2c(SCc3ccccc3F)nc(N)nc21 | 2.0 | i | 7.0% | . | 17.8µM* | .
N#Cc1cc(N)ccc1-n1cccc1 | 1.2 | i | 2.3% | -3.7% | 9.0% | -0.1%
Cc1nn(CCCC(=O)NCCc2ccc(Cl)cc2)c(=O)c2c1sc1ccccc12 | . | . | . | -3.5% | 23.0% | .

High-throughput results: PubChem BioAssay, National Center for Advancing Translational Sciences (NCATS)
